The values that follow come from ChEMBL document CHEMBL1961873, “Compounds: GSK PKIS; Assays: Nanosyn kinase panel” (2012).

Assay [1] addresses Rho-associated protein kinase 1 (Homo sapiens) (UniProt Q13464). Particulars: at 1 µM.
Assay [2] deals with Rho-associated protein kinase 2 (Homo sapiens) (UniProt O75116). Particulars: at 0.1 µM.
Assay [3] has the same target. Particulars: at 1 µM.
Assay [4] has as its target Ribosomal protein S6 kinase alpha-1 (Homo sapiens) (UniProt Q15418). Particulars: at 0.1 µM.
For assay [5] the target is unchanged. Particulars: at 1 µM.
In assay [6] the target is Ribosomal protein S6 kinase alpha-3 (Homo sapiens) (UniProt P51812). Particulars: at 0.1 µM.
For assay [7] the target is unchanged. Particulars: at 1 µM.
For assay [8], the target named is Ribosomal protein S6 kinase alpha-2 (Homo sapiens) (UniProt Q15349). Particulars: at 0.1 µM.
Assay [9] shares this target. Particulars: at 1 µM.
In assay [10] the target is Ribosomal protein S6 kinase alpha-6 (Homo sapiens) (UniProt Q9UK32). Particulars: at 0.1 µM.
Assay [11] has the same target. Particulars: at 1 µM.
The target of assay [12] is T1, Serine/threonine-protein kinase Sgk1 (Homo sapiens) (UniProt O00141).
T1 sequence (whole entry): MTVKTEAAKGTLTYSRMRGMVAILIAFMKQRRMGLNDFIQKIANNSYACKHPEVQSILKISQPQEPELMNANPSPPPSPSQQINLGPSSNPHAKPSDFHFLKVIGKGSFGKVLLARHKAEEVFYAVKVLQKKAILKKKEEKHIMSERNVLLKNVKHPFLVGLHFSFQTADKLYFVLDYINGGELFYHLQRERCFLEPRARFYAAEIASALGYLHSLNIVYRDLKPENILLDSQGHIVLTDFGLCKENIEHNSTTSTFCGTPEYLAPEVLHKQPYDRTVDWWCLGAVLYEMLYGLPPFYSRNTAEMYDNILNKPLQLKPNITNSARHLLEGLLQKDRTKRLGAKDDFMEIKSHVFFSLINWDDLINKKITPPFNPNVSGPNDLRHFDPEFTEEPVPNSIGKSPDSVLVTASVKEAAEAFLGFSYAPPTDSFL
Particulars: at 0.1 µM.

The target in assay [13] is T1, Serine/threonine-protein kinase Sgk1 (Homo sapiens). Particulars: at 1 µM.
For assay [14], the target named is T2, Serine/threonine-protein kinase Sgk2 (Homo sapiens) (UniProt Q9HBY8).
T2 sequence (whole entry): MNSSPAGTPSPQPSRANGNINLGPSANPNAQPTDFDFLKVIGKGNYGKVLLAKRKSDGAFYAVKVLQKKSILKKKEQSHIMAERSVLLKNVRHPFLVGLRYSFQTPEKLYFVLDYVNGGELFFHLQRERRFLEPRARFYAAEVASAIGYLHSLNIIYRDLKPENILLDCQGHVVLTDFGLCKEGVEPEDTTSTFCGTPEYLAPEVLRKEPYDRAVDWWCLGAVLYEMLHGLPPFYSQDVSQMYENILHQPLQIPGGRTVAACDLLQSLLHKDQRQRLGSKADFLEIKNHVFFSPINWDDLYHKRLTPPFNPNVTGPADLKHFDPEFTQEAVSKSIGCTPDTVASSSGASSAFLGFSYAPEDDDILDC
Particulars: at 0.1 µM.

Assay [15] has as its target T2, Serine/threonine-protein kinase Sgk2 (Homo sapiens). Particulars: at 1 µM.
Assay [16] concerns the target T3, Serine/threonine-protein kinase Sgk3 (Homo sapiens) (UniProt Q96BR1).
T3 sequence (whole entry): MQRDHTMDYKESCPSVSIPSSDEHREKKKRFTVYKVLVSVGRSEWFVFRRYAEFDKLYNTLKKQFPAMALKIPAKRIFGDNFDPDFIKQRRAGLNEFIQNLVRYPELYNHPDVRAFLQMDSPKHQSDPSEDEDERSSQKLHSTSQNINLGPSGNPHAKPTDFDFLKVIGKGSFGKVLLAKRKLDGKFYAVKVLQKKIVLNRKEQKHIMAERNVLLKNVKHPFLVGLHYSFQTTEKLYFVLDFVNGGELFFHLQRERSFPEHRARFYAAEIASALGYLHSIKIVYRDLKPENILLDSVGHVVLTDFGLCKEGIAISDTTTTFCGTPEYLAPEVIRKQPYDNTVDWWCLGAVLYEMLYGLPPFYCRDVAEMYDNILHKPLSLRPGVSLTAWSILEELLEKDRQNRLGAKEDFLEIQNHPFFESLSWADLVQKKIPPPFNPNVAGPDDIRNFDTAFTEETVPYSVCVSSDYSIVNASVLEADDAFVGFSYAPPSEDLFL
Particulars: at 0.1 µM.

Assay [17] concerns the target T3, Serine/threonine-protein kinase Sgk3 (Homo sapiens). Particulars: at 1 µM.
Assay [18] has as its target 5'-AMP-activated protein kinase catalytic subunit alpha-1 (Homo sapiens) (UniProt Q13131). Particulars: at 0.1 µM.
Assay [19] shares this target. Particulars: at 1 µM.
Assay [20] has as its target 5'-AMP-activated protein kinase catalytic subunit alpha-2 (Homo sapiens) (UniProt P54646). Particulars: at 0.1 µM.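 Note: mean inhibition measured on the AMPK complex of alpha2, beta1 and gamma1 subunits.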

Sequence of 5'-AMP-activated protein kinase catalytic subunit alpha-1 (Homo sapiens) (Q13131 whole entry, looked up): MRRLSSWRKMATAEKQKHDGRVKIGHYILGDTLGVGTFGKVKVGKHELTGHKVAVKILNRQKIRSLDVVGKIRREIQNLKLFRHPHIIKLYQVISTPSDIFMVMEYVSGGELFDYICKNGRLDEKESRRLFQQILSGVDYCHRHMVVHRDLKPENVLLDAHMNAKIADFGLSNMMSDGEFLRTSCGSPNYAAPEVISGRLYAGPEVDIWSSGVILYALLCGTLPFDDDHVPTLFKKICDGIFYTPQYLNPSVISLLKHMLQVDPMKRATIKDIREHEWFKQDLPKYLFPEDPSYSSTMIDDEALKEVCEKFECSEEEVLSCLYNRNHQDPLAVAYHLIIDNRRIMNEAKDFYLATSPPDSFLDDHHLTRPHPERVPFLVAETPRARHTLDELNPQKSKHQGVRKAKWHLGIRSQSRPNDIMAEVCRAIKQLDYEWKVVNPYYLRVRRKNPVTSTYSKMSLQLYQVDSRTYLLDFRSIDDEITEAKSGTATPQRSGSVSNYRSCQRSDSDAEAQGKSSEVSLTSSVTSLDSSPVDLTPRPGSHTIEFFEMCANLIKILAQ
Sequence of Ribosomal protein S6 kinase alpha-1 (Homo sapiens) (Q15418 whole entry): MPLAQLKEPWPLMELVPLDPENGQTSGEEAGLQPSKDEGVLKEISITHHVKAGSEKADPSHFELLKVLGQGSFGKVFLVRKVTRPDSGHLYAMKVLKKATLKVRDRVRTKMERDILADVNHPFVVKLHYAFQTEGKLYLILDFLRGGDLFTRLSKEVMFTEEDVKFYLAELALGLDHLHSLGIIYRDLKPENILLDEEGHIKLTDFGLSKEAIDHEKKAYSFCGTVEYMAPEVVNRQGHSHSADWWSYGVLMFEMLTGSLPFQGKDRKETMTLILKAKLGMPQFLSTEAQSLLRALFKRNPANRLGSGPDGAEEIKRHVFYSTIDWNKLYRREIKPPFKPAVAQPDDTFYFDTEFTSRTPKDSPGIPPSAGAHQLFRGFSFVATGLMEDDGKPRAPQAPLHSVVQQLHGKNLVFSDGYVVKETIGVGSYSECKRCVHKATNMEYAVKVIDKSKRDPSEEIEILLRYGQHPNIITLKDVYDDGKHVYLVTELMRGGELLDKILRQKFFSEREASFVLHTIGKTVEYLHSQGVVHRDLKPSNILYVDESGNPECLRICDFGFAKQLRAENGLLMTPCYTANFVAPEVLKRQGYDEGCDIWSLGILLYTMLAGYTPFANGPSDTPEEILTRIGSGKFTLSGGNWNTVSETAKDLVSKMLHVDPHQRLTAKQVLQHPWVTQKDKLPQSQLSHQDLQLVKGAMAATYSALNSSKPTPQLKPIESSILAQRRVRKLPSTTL
Sequence of Ribosomal protein S6 kinase alpha-3 (Homo sapiens) (P51812 whole entry): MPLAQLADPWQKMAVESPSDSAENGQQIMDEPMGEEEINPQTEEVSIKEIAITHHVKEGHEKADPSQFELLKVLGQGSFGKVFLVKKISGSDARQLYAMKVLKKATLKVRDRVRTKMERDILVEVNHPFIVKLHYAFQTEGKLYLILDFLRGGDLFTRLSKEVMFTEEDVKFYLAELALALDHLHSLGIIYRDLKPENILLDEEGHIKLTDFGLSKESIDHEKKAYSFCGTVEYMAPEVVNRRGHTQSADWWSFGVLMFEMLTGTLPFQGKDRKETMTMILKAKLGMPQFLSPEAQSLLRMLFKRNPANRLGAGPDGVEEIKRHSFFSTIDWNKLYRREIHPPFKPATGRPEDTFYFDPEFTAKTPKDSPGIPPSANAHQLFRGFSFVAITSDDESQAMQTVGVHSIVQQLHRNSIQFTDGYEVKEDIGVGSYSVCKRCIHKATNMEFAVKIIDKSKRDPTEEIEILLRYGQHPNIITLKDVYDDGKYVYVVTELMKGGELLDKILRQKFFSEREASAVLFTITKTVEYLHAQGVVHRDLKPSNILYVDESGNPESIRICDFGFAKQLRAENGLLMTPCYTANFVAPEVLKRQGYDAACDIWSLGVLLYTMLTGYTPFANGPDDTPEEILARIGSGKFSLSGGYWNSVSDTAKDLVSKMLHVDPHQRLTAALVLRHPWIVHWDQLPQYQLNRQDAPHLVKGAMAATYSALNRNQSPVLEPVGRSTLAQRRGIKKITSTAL
Sequence of Ribosomal protein S6 kinase alpha-2 (Homo sapiens) (Q15349 whole entry): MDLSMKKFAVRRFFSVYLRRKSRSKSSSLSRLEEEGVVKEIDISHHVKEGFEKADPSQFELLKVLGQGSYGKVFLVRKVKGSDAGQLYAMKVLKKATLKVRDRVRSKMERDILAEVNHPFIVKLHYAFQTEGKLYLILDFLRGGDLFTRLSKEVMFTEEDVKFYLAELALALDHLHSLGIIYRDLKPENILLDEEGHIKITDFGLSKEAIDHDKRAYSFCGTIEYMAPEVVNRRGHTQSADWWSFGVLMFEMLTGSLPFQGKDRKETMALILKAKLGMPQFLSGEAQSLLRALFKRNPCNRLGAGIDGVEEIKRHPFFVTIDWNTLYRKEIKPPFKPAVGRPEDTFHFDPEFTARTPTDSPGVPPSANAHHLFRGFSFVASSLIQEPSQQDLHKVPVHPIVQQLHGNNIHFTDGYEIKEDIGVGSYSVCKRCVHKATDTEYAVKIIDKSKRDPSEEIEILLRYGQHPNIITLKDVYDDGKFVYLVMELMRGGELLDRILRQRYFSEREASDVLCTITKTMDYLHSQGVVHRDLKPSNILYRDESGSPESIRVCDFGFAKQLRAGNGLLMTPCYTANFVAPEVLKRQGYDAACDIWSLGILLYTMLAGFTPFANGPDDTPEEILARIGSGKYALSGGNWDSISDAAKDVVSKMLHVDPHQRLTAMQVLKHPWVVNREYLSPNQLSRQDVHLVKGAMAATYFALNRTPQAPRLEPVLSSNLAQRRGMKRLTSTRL
Sequence of Rho-associated protein kinase 1 (Homo sapiens) (Q13464 2-1354 limits assumed): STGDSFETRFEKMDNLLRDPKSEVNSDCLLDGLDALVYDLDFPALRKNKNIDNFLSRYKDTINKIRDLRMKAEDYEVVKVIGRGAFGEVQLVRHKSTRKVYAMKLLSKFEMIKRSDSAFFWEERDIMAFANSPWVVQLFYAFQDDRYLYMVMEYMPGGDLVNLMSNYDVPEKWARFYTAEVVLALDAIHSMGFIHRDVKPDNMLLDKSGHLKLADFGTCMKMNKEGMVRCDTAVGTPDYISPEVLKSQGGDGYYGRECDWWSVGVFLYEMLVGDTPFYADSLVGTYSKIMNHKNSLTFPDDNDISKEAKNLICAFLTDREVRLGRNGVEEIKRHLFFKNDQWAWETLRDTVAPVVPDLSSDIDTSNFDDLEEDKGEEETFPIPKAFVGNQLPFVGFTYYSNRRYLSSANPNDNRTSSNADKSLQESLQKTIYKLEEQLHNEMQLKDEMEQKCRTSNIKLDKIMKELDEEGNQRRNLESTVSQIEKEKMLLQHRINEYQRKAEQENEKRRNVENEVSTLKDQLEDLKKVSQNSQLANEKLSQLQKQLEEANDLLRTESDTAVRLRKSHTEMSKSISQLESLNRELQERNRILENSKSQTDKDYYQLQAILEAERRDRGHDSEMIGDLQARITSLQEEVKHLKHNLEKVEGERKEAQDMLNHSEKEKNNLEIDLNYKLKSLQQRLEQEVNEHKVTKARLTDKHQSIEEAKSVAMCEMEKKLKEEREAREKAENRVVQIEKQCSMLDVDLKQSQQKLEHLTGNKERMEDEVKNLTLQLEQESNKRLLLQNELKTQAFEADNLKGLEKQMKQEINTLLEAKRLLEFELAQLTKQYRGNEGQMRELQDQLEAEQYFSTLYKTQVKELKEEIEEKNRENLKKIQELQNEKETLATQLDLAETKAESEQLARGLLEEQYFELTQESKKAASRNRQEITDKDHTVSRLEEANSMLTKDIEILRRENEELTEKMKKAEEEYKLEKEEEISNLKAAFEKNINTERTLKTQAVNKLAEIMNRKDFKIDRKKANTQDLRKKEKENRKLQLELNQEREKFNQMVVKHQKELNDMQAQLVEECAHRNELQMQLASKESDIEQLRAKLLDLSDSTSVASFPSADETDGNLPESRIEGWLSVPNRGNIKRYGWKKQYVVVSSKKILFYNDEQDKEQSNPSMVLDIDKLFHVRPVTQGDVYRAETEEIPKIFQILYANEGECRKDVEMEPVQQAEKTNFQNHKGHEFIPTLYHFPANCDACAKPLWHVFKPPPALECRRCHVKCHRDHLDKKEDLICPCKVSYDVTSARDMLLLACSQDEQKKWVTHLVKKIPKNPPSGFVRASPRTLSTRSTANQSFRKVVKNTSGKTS
Sequence of 5'-AMP-activated protein kinase catalytic subunit alpha-2 (Homo sapiens) (P54646 whole entry, looked up): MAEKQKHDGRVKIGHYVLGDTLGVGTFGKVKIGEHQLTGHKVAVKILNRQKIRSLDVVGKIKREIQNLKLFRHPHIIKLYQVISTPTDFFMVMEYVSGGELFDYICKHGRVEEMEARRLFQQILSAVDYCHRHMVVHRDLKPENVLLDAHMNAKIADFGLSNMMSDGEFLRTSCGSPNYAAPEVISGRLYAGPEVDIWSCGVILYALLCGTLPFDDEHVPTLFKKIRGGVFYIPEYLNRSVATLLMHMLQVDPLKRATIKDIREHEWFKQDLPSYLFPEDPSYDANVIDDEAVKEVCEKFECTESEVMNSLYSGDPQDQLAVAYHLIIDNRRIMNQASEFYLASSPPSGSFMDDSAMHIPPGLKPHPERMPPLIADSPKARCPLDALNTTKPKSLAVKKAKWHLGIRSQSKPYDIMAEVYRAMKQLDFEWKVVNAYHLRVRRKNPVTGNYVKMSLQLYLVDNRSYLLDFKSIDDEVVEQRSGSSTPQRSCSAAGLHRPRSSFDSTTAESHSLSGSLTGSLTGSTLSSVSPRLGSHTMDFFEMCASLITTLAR

For `COc1cccc(-n2ncc3c(N/N=C/c4ccc(S(C)(=O)=O)cc4)ncnc32)c1`, the inhibition worked out at 1.16% in assay [1]; 1.71% in assay [2]; 1.85% in [3]; 1.45% in assay [4]; 0.53% in [5]; 1.53% in assay [6]. For the same compound, the inhibition in [7] worked out at 0.98%; in [8] it was 1.87%; in assay [9], 4.48%; in assay [10], 0.99%; in assay [11], 3.2%; in assay [12], 3.81%. For the same compound, the inhibition was 10.1% in assay [13]; 6.74% in [14]; 4.33% in assay [15]; -0.55% in assay [16]; 2.6% in assay [17]; 1.41% in [18]. Also, the figures for the inhibition in assay [19] and in assay [20] were 2% and 3.56%, respectively.
As for `COc1cccc(-n2ncc3c(N/N=C/c4ccc(C)cc4)ncnc32)c1`, the inhibition in assay [1] was found to be 4.15%; in assay [2], 3.08%; in [3] it was 5.34%; in assay [4], 2.5%; in assay [5] it was 6.59%; in [6], 0.75%. The inhibition was 5.14% in [7]; 3.75% in [8]; 4.8% in assay [9]; 0.68% in assay [10]; 3.14% in [11]; 0.12% in assay [12]. The inhibition in [13] is 3.62%; in assay [14] it was 1.23%; in assay [15], 2.8%; in [16], 3.8%; in assay [17], 2.61%; in assay [18], 1.9%. In addition, the inhibition in assay [19] stood at 6.98%; in [20], 7.16%.
For `CC(C)c1ccc2c(c1)NC(=O)/C2=N/Nc1ccc(S(N)(=O)=O)cc1`, the inhibition in [1] was -1.28%; in assay [2], -1.58%; in assay [3], -0.82%; in assay [4], 0.52%; in assay [5] it was 0.63%; in [6] it was -0.56%. The inhibition was 2.05% in assay [7]; 1% in assay [8]; 2.15% in [9]; -0.83% in [10]; 0.17% in assay [11]; 0.54% in [12]. The inhibition in [13] is 0.73%; in assay [14] it was 5.31%; in [15], -4.03%; in [16], 4.97%; in [17], -1.88%; in [18] it was -0.83%. In addition, the inhibition in assay [19] came out at 0.29%; in [20] it was 1.03%.
For the compound `CCn1c(-c2nonc2N)nc2c(C#CC(C)(C)O)nc(OCCNC)cc21`, the inhibition stood at 4.86% in assay [1]; 3.51% in assay [2]; 5.7% in [3]; 0.22% in assay [4]; 4.86% in assay [5]; 1.84% in assay [6]. In addition, the inhibition in assay [7] amounted to 5.57%; in assay [8], 3.02%; in assay [9] it was 7.49%; in assay [10] it was 0.98%; in assay [11], 2.45%; in assay [12] it was 1.88%. Moreover, the inhibition in assay [13] is 2.66%; in assay [14] it was 2.29%; in assay [15], 4.48%; in [16] it was 2.71%; in assay [17] it was 13.9%; in assay [18], 2.74%. Moreover, the results for the inhibition in assay [19] and in assay [20] were 8.37% and 4.37%, respectively.
For `Cc1ccc(O)cc1Nc1ccnc2ccc(S(C)(=O)=O)cc12`, the inhibition in assay [1] was 1.52%; in assay [2], 4.28%; in assay [3], 5.46%; in assay [4] it was 2.4%; in [5], 0.29%; in [6], 0.8%. Besides, the inhibition in assay [7] is 1.28%; in assay [8], 3.52%; in [9], 3.02%; in [10], 2.13%; in assay [11], 1.9%; in assay [12], 3.76%. For the same compound, the inhibition was found to be 6.8% in assay [13]; 4.31% in [14]; 4.71% in assay [15]; 4.36% in assay [16]; 5.21% in [17]; 2.21% in assay [18]. Moreover, the inhibition in assay [19] amounted to 5.69%; in assay [20], 3.06%.
Take `O=C(Nc1ccc(Oc2ccc3[nH]c(NC(=O)c4ccco4)nc3c2)cc1)Nc1cc(C(F)(F)F)ccc1F`: the inhibition came to 26.5% in assay [1]; 4.21% in [2]; 31.3% in assay [3]; 1.39% in [4]; 10.2% in assay [5]; 1.5% in assay [6]. The inhibition came out at 6.22% in assay [7]; 5.27% in [8]; 35.7% in assay [9]; 0.96% in assay [10]; 3.95% in assay [11]; 0.67% in assay [12]. In addition, the inhibition is -0.62% in [13]; 0.44% in assay [14]; 2.52% in assay [15]; 0.1% in assay [16]; -0.97% in assay [17]; 1.07% in assay [18]. The inhibition worked out at 2.39% in assay [19] and 1.95% in assay [20].
On to `Cc1ccc(C(=O)NC2CC2)cc1-c1ccc2[nH]ncc2c1`, for which the inhibition in [1] stood at 6.16%; in assay [2], 0.52%; in assay [3], 16.1%; in assay [4] it was 1.16%; in assay [5] it was 1.93%; in assay [6], 2.94%. Moreover, the inhibition in assay [7] was 4.97%; in assay [8] it was -0.94%; in assay [9], 0.23%; in assay [10] it was -0.73%; in assay [11], -0.57%; in assay [12], -2.34%. The inhibition in assay [13] was -1.16%; in assay [14], -5.03%; in [15] it was -0.82%; in assay [16] it was -5.05%; in assay [17], 1.68%; in assay [18], -1.87%. Besides, the inhibition in assay [19] turned out to be 0.2%; in assay [20], 0.12%.
